Outcome and AC50 data for nine compounds are collected here from PubChem BioAssay (EPA / NIEHS).

Results filed as inconclusive are left out. Active and inactive are the calls of the source. How the source made its calls, unless noted: active means hit-call score of the fitted dose curve at least 0.9, where 1 is the maximum; inconclusive means response in the unintended direction; inactive means score below 0.9.

What is called AC50 is the concentration giving half of the maximal activity seen.

PGR (gene 5241), sequence (P06401 whole entry, looked up): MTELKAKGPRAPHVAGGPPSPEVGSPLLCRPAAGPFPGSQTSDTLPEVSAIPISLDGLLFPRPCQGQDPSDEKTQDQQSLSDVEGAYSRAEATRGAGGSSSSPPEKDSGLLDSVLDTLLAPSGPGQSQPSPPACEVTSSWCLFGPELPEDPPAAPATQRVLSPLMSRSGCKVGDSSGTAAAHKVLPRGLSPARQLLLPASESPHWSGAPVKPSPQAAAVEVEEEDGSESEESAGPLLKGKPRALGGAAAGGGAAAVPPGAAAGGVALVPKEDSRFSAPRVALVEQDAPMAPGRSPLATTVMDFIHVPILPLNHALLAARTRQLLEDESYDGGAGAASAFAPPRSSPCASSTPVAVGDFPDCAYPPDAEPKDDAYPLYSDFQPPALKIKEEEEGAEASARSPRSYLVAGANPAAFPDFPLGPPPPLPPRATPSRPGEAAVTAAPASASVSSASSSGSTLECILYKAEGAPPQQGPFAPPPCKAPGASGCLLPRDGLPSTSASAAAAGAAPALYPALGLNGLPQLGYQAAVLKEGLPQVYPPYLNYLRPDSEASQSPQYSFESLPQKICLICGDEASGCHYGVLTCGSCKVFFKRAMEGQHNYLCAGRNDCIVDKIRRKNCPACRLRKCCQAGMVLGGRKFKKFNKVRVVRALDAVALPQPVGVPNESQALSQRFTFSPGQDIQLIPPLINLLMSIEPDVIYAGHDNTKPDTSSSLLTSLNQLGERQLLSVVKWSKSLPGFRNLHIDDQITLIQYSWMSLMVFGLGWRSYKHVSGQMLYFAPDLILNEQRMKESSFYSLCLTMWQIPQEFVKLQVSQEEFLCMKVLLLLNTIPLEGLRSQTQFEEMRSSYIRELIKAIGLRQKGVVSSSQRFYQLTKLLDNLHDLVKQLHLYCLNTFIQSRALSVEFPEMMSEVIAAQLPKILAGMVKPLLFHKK

System in the first assay: not listed separately
In words: TOX21_PR_BLA_Followup_Agonist_viability: Viability Assessment in the Tox21 HEK293 Progesterone Receptor (PR) Agonism Beta-lactamase Follow-Up Assay (AID 2283935).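 Further: signal loss means lower viability so actives are cytotoxic.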 Put shortly: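 HEK293T PR-UAS-bla, 3,000 cells/well, 2% CS-FBS; 6 hr pre-incubation; cpd in DMSO, 16 hr 37C; LiveBLAzer 2 hr RT, then CellTiter-Glo 30 min RT, luminescence. Decrease = lost viability.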
Consider `O=C(Oc1ccccc1)c1ccc(O)cc1`, for which the result was inactive.
On the same count and under the same terms, for `C[C@H]1C[C@H]2[C@@H]3CCC4=CC(=O)C=C[C@]4(C)[C@@]3(F)[C@@H](O)C[C@]2(C)[C@@]1(O)C(=O)COP(=O)(O)O` the value was “inactive”; for `C[C@]12CC[C@H]3[C@@H](CCC4=CC(=O)CC[C@@]43C)[C@@H]1CC[C@@H]2C(=O)CO`, “inactive”.
For the compound `COC(=O)C1=C(C)NC(C)=C(C(=O)OCCN(C)Cc2ccccc2)C1c1cccc([N+](=O)[O-])c1` (configuration not stated), the AC50 is 79.9 µM (active).
In the case of `C#C[C@]1(O)CC[C@H]2[C@@H]3CCC4=Cc5oncc5C[C@]4(C)[C@H]3CC[C@@]21C`, the result was inactive.
Turning to `CC(=O)[C@H]1CC[C@H]2[C@@H]3CC=C4C[C@@H](O)CC[C@]4(C)[C@H]3CC[C@]12C`, the compound was called inactive.
Still for that read-out and setting: for `C[C@H]1C[C@@H]2[C@H]([C@@H](O)C[C@@]3(C)[C@H]2CC[C@]3(O)C(=O)CO)[C@@]2(C)C=CC(=O)C=C12` the value was “inactive”; for `CCCc1c(OCCCOc2ccc(OCC(=O)O)cc2)ccc(C(C)=O)c1O`, “inactive”.
On the same count and under the same terms, the result for `O=c1cc(-c2ccccc2)oc2cc(O)cc(O)c12` reads “inactive”.

System in a further assay: not listed separately
In words: TOX21_PR_BLA_Followup_Antagonist_viability: Viability Assessment in the Tox21 HEK293 Progesterone Receptor (PR) Antagonism Beta-lactamase Follow-Up Assay (AID 2283936).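 Further: cells exposed to compound with R5020 agonist for 16 h; hits lower the luminescence signal meaning cytotoxicity.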 The method, then:
TOX21_PR_BLA_Followup is a secondary assay for specificity for the TOX21_PR_BLA_Agonist assay. To differentiate true PR agonists from cytotoxic substances, this follow up assay is multiplexed with a cell viability assay. The compounds were also tested for auto fluorescence that may interfere with the biological target readout resulting in potential false positives and/or negatives. To identify the compounds that stimulate PR signaling, a PR-UAS-bla GripTite cell line i.e. PR-UAS-bla HEK293T (Invitrogen, Carlsbad, CA, USA) containing a beta-lactamase reporter gene under the control of an UAS response element was used to screen Tox21 10K compound library. The cytotoxicity of the Tox21 compound library against the PR-bla cell line was tested in parallel by measuring the cell viability using CellTiter-Glo assay in the same wells. TOX21_PR_BLA_Followup_Antagonist_viability is a component of the TOX21_PR_BLA_Followup_Antagonist assay. This component measures cell viability using the CellTiter-Glo Luciferase-coupled ATP quantitation.TOX21_PR_BLA_Followup_Antagonist_viability used a type of viability reporter where loss-of-signal activity can be used to understand changes in the cell viability. Furthermore, this assay endpoint can be referred to as a secondary readout, because this assay has produced multiple assay endpoints where this one serves a viability function. To generalize the intended target to other relatable targets, this assay endpoint is annotated to the cell cycle intended target family, where the subfamily is cytotoxicity.
Assay Protocol: PR-UAS-bla HEK293T cells were dispensed at 3,000 cells/4 uL of assay medium containing 2% charcoal stripped FBS per well into black wall/clear-bottom 1536-well plates using a Multidrop Combi (ThermoFisher Scientific, Waltham, MA) dispenser. After the assay plates were incubated at a 37C and 5% CO2 for 4 hr, 23 nL of compounds dissolved in DMSO, positive controls or DMSO only was transferred to the assay plate by a Pintool station (Kalypsys, San Diego, CA), followed by addition of 1 uL of R5020 in assay medium using a Flying Reagent Dispenser (FRD, Aurora Discovery, San Diego, CA). The plates were incubated at 37C and 5% CO2 for 16 hr. Then 1 uL of LiveBLAzer B/G FRET substrate was added using a Flying Reagent Dispenser, the plates were incubated at room temperature for 2 hours, and fluorescence intensity was measured by an Envision plate reader (PerkinElmer, Shelton, CT). For cell viability readout that measures cytotoxicity, 4 uL/well of CellTiter-Glo reagent was added into the assay plates using a FRD. After 30 min incubation at room temperature, the luminescence intensity in the plates was measured using a ViewLux (PerkinElmer) plate reader.
Take `O=C(Oc1ccccc1)c1ccc(O)cc1`: the call was inactive.
Still for that read-out and setting: for `C[C@H]1C[C@H]2[C@@H]3CCC4=CC(=O)C=C[C@]4(C)[C@@]3(F)[C@@H](O)C[C@]2(C)[C@@]1(O)C(=O)COP(=O)(O)O` the value was “inactive”; for `C[C@]12CC[C@H]3[C@@H](CCC4=CC(=O)CC[C@@]43C)[C@@H]1CC[C@@H]2C(=O)CO`, “inactive”.
With `COC(=O)C1=C(C)NC(C)=C(C(=O)OCCN(C)Cc2ccccc2)C1c1cccc([N+](=O)[O-])c1` (configuration not stated), the AC50 was 72.7 µM (active).
With `C#C[C@]1(O)CC[C@H]2[C@@H]3CCC4=Cc5oncc5C[C@]4(C)[C@H]3CC[C@@]21C`, the call was inactive.
The same measure, in the same setting: the result for `CC(=O)[C@H]1CC[C@H]2[C@@H]3CC=C4C[C@@H](O)CC[C@]4(C)[C@H]3CC[C@]12C` reads “inactive”; that for `C[C@H]1C[C@@H]2[C@H]([C@@H](O)C[C@@]3(C)[C@H]2CC[C@]3(O)C(=O)CO)[C@@]2(C)C=CC(=O)C=C12`, “inactive”.
Same read-out and setting: the result for `CCCc1c(OCCCOc2ccc(OCC(=O)O)cc2)ccc(C(C)=O)c1O` reads “inactive”.
Same read-out and setting: the result for `O=c1cc(-c2ccccc2)oc2cc(O)cc(O)c12` reads “inactive”.

Another assay addresses PGR (gene 5241) (UniProt P06401). In words: TOX21_PR_LUC_Followup_Agonist: Tox21 HEK293 Progesterone Receptor (PR) Agonism Luciferase Follow-Up Assay (AID 2283937; active means hit-call score of the fitted dose curve at least 0.9, where 1 is the maximum; inactive means score below 0.9). Put shortly: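 Cells: HEK293-PR-A-luc, 3,000/well, 10% charcoal-stripped FBS assay medium. Compound added after 5 h; 16 h, 37C, 0% CO2. ONE-Glo luciferase, luminescence. Positive fit vs DMSO.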
With `C[C@H]1C[C@@H]2[C@H]([C@@H](O)C[C@@]3(C)[C@H]2CC[C@]3(O)C(=O)CO)[C@@]2(C)C=CC(=O)C=C12`, the AC50 is 0.334 µM (active).
For the compound `CCCc1c(OCCCOc2ccc(OCC(=O)O)cc2)ccc(C(C)=O)c1O`, the outcome was inactive.
Regarding `O=c1cc(-c2ccccc2)oc2cc(O)cc(O)c12`, the AC50 was 31 µM (active).

For another assay the target is unchanged. The experiment in a line: TOX21_PR_LUC_Followup_Antagonist: Tox21 HEK293 Progesterone Receptor (PR) Antagonism Luciferase Follow-Up Assay (AID 2283938).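 Further: curve fitted upward as signal gain over DMSO baseline despite antagonist label.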 An outline of the steps:
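Luciferase reporter in HEK293-PR-A-luc cells: 16 h compound treatment at 37C, ONE-Glo luminescence detection, DMSO as negative control and baseline.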
For the compound `C[C@]12CC[C@H]3[C@@H](CCC4=CC(=O)CC[C@@]43C)[C@@H]1CC[C@@H]2C(=O)CO`, the outcome was inactive.
`COC(=O)C1=C(C)NC(C)=C(C(=O)OCCN(C)Cc2ccccc2)C1c1cccc([N+](=O)[O-])c1` (configuration not stated): the AC50 is 21.8 µM (active).
For `C#C[C@]1(O)CC[C@H]2[C@@H]3CCC4=Cc5oncc5C[C@]4(C)[C@H]3CC[C@@]21C`, the outcome was inactive.
As to `CC(=O)[C@H]1CC[C@H]2[C@@H]3CC=C4C[C@@H](O)CC[C@]4(C)[C@H]3CC[C@]12C`, the outcome was inactive.
For the compound `CCCc1c(OCCCOc2ccc(OCC(=O)O)cc2)ccc(C(C)=O)c1O`, the half-maximal activity concentration (AC50) is 63.6 µM (active).
With `O=c1cc(-c2ccccc2)oc2cc(O)cc(O)c12`, the compound was called inactive.
